Screening data: PubChem BioAssay, National Center for Advancing Translational Sciences (NCATS)
A selection: hits, their analogues and other compounds. The true share with any hit is near 19%.
KB-V1 cytotox – qHTS assay for MDR1-selective chemotherapeutics: Primary screen using the drug-selected MDR subline cells KB-V1; KB-V1 MDR cells viability, CellTiter-Glo, 72 h; Potency, µM (top dose mostly 46.1 µM), usual class: cytotoxic; 400,000 tested, 3.4% active; AID 1347076, 2019; also: nearly all actives have a fitted effect of over 60% in size
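Following 72 h at 37 degrees C with compound, KB-V1 cell viability was read by CellTiter-Glo luminescence, medium being phenol-red-free DMEM plus 10% FBS; concentration-response parameters came from normalized, curve-fitted qHTS data.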
DT40 TDP1 no CPT – qHTS for Inhibitors of human tyrosyl-DNA phosphodiesterase 1 (TDP1): qHTS in cells in absence of CPT; DT40 Tdp1-/- hTDP1 cells, no CPT, ATP luminescence, 48 h; Potency, µM (titrated, usually from 46.2 µM), inactives show at the highest dose activity change, negative = growth inhibition, actives largely listed as inhibitors; 420,000 tested, 15% active; AID 686978, 2013; also: nearly all actives have a fitted effect of over 55% in size
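Readout: luminescence from CellTiter-Glo after 30 min in the dark at RT. Cells: DT40 Tdp1-/- with stable hTDP1, 400/well. Exposure: compounds alone, ≥48 hr, 37 °C.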
HT1080 IDH1KD tx – qHTS for induction of synthetic lethality in tumor cells producing 2HG: qHTS for the HT-1080-IDH1KD cell line | AID 686971, 2013 | 360,000 tested, 2% active | HT-1080 IDH1 knockdown viability, ATP luminescence, 48 h | Potency, µM (doses to about 46.1 µM), inactives show at the highest dose activity, negative = toxicity, most hits filed as cytotoxic;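 also: 0% = DMSO wells and -100% = cell-free medium wells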
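Assay cells: HT-1080 with IDH1 knockdown, 750 per well, RPMI/5% FBS. Exposure: 48 h at 37 °C following 2 h pre-incubation. Read: CellTiter-Glo luminescence; fitted concentration-response, curve class assigned.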
TDP1 cell CPT – qHTS for Inhibitors of human tyrosyl-DNA phosphodiesterase 1 (TDP1): qHTS in cells in presence of CPT | chicken DT40 Tdp1-/-;hTDP1 cells + 20 nM CPT, ATP luminescence, 48 h | Potency, µM (series often up to 46.2 µM), for the others: at the highest dose activity change, negative = growth inhibition, actives largely listed as inhibitors | 420,000 tested, 12% active; also: nearly all actives have a fitted effect of over 55% in size
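Chicken DT40 Tdp1-/- cells stably complemented with human TDP1 were seeded at 400 cells/well in medium containing 20 nM camptothecin, exposed to pin-transferred compounds, and grown at 37 °C for at least 48 hr. Viability was read as ATP luminescence.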
KB-3-1 cytotox – qHTS assay for MDR1-selective chemotherapeutics: Primary screen using the parental adenocarcinoma cell KB-3-1 | 400,000 tested, 1.4% active | KB-3-1 viability, CellTiter-Glo ATP luminescence, 72 h | Potency, µM (highest dose often 46.1 µM), usual class: cytotoxic; also: nearly all actives have a fitted effect of over 60% in size
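Multi-concentration cytotoxicity screen in KB-3-1 cells grown in DMEM lacking phenol red with 10% FBS. After 72 h at 37 °C with compound, ATP-dependent luminescence was recorded.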
HT1080-NT tox – qHTS for induction of synthetic lethality in tumor cells producing 2HG: qHTS for the HT-1080-NT fibrosarcoma cell line; HT-1080-NT fibrosarcoma viability, CellTiter-Glo ATP luminescence, 48 h; 360,000 tested, 1.6% active; Potency, µM (highest dose often 46.1 µM), for the others: at the highest dose activity, negative = less viability, actives largely listed as cytotoxic; AID 686970, 2013;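 also: NT is the 2HG producing partner of a matched IDH1 knockdown line; 0% = DMSO-treated cells and -100% = media-only wells without cells; nearly all actives have a fitted effect of over 55% in size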
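Luminescent CellTiter-Glo readout after 48 hours of compound exposure at 37 degrees C defined viability of HT-1080-NT cells. Activity was normalized to DMSO wells and cell-free media wells; concentration-response curves were fitted and assigned curve classes.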
* = called active by the depositor; i = inactive; u = inconclusive; x = no result given. Calls follow the shape of the dose curve; as a rule, active = well fitted curve in the direction sought with a large enough effect; inconclusive = small, poorly fitted or top-dose-only effect, or another doubt; inactive = no such curve, though single readings can be large; an effect the other way counts as inactive or inconclusive. Unless noted, % is scaled to controls: 0 for no effect and ±100 for the full control effect; potency is read from the fitted curve at half-maximal effect.

SMILES	KB-V1 cytotox	DT40 TDP1 no CPT	HT1080 IDH1KD tx	TDP1 cell CPT	KB-3-1 cytotox	HT1080-NT tox
CCN(CC)S(=O)(=O)c1cccc(C(=O)N/N=C/c2ccc([N+](=O)[O-])o2)c1	u	u	18µM*	21µM*	i	u
CC(=O)Nc1ccc(NS(=O)(=O)c2ccc3c(c2)oc(=O)n3C)cc1	u	-1%	11%	0%	i	3%
COCCn1c(C)cc(C2=NNC(=NC3CC3)SC2)c1C	u	u	u	u	i	u
CCSc1nnc(NC(=O)CSc2nnc(Cc3cccn3C)n2-c2ccc(F)cc2)s1	16µM*	u	6%	-11%	i	-6%
O=C(O)C(c1ccccc1)C1CCCCC1O (stereo not given)	i	-14%	7%	19%	i	24%
Nc1[nH]c(=S)[nH]c(=O)c1N	i	8%	x	3%	i	x
CC(=O)c1c(C)[nH]c(C(=O)CSc2nnc(C3CCCCC3)n2N)c1C	i	13µM*	-1%	18µM*	i	2%
COc1ccc(NC(=O)CCNC(=O)c2ccco2)c(OC)c1	i	1%	-1%	-28%	i	4%
CN(C)S(=O)(=O)c1ccc(S(=O)(=O)NC2CCOC(C)(C)C2)cc1 (stereo not given)	i	0%	8%	0%	i	12%
COC1CCN(Cc2cn(Cc3ccccc3)nc2-c2cc3ccccc3o2)CC1	u	26µM*	26µM*	u	u	u
CCCCC[C@H](C)N1C[C@@H](COCc2ccccc2)Oc2cc(N3CCC[C@@H]3COC)ccc2S1(=O)=O	u	18µM*	16%	21µM*	i	11%
CC1CCN(C(=O)CSc2nnc(Cc3cccn3C)n2CCc2ccccc2)CC1	i	u	0%	16µM*	i	1%
Cn1c2ccc(F)cc2c2nnc(SCCN3CCCCC3)nc21	i	16µM*	-3%	u	i	0%
Cn1nc(C(C)(C)C)cc1N1C(=O)CCC1(C)C(=O)NC1CCCCC1 (stereo not given)	i	0%	2%	-8%	i	21%
Cc1ccccc1S(=O)(=O)Cc1ccc(C(=O)NCCCN2CCC(C)CC2)o1	i	25%	19%	-9%	i	9%
CC(C)c1ccc(NC(=O)CN2C(=O)COc3ccc(S(=O)(=O)N4CCCCC4)cc32)cc1	x	23µM*	x	u	x	x
COc1cc(/C=C/c2nc3ccccc3c(=O)[nH]2)ccc1OC(F)F	i	-3%	-3%	-7%	i	6%
CCn1ccnc1CN1CCCC(CO)(Cc2cccc(OC)c2)C1 (stereo not given)	u	u	5%	-22%	i	5%
Nc1ncnc(NCc2ccccc2)c1[N+](=O)[O-]	i	-18%	0%	-12%	i	-1%
